# Test results: PubChem BioAssay (NCATS)
# Several values for one entry are separate records, joined by “and”; a condition that tells them apart may be missing. Identical values can stand only once. Inconclusive results are not listed. A call without a number means that no potency is given here. Activity calls are given as the source filed them. The call rests on the fitted dose curve; in most records, active means well fitted curve in the direction sought with a large enough effect; inconclusive means small, poorly fitted or top-dose-only effect, or another doubt; inactive means no such curve, though single readings can be large; an effect the other way counts as inactive or inconclusive. Non-standard residues stand in square brackets, D forms with d. Residues, ends and D or L forms follow the SMILES beside them. *: point of attachment. Sta = CC(C)C[C@H](N)[C@@H](O)CC(=O)O; Isovaleryl = CC(C)CC(=O)*
# Tests used:
# [1] = qHTS of pediatric cancer cell lines to identify multiple opportunities for drug repurposing: Confirmatory screen for Saos-2 cells (AID 1347127); further: nearly all actives have a fitted effect of over 60% in size; further: potency means the concentration at half of the fitted maximal effect
# How it was run: (§1)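 Cells (500-1,000/well) in growth media were settled 5 h at 37 degrees C, then given compounds for 48 h. Viability was read as CellTiter-Glo luminescence. Primary runs used MIPE at 11 points (0.78 nM-46 µM) and NPC at 8 points (0.59 nM-46 µM); follow-ups used 11 points.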
# [2] = qHTS of pediatric cancer cell lines to identify multiple opportunities for drug repurposing: Confirmatory screen for OHS-50 cells (AID 1347128);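 further: compound exposure lasted 48 h at 37 degrees C; nearly all actives have a fitted effect of over 55% in size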; further: potency means the concentration at half of the fitted maximal effect
# How it was run: as §1
# [3] = test system: Zika virus NS2B-NS3 protease; assay: Primary screen GU AMC qHTS for Zika virus inhibitors (AID 1347154); further: nearly all actives have a fitted effect of over 70% in size
# How it was run: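 Unlinked Zika NS2B hydrophilic domain/NS3 protease domain noncovalent complex (25 nM final) in 10 mM Tris-HCl pH 8.0, 0.01% Tween 20, with AMC peptide substrate. Fluorescence (ex 340, em 450 nm) change over 15 min, room temperature; percent inhibition fitted to 4-parameter Hill equation.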
# [4] = qHTS of pediatric cancer cell lines to identify multiple opportunities for drug repurposing: Confirmatory screen for SK-N-SH cells (AID 1347129);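 further: cells exposed to compound for 48 h before viability read; nearly all actives have a fitted effect of over 60% in size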; further: potency means the concentration at half of the fitted maximal effect
# How it was run: as §1
# [5] = target: N-terminal Xaa-Pro-Lys N-methyltransferase 1 (Homo sapiens) (UniProt Q9BV86); assay: qHTS Assay for Inhibitors of N-terminal methyltransferase 1 (NTMT1): LOPAC validation of the NTMT1 SAHH-coupled ThioGlo3 Assay (AID 1347143); further: nearly all actives have a fitted effect of over 70% in size; further: potency means the concentration at half of the fitted maximal effect
# Sequence of N-terminal Xaa-Pro-Lys N-methyltransferase 1 (Homo sapiens) (Q9BV86 whole entry, looked up): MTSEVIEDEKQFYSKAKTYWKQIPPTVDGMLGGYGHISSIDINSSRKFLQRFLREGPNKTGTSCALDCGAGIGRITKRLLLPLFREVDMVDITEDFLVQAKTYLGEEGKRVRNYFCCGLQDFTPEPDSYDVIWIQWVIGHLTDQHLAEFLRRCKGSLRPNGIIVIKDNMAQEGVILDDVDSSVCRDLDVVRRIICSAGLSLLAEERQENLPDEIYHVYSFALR
# How it was run: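 Fluorescence read-out (excitation 340nm, emission 450nm) of SAH-derived thiol, measured via SAHH coupling and ThioGlo3, taken immediately and after a 30 min room-temperature reaction, then normalized to the background read. Enzyme: NTMT1 at 125nM; cofactor SAM 100uM in the added reagent.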
# [6] = test system: Zika virus NS2B-NS3 protease (unlinked); assay: Optimization of GU AMC qHTS for Zika virus inhibitors: Unlinked NS2B-NS3 protease assay (AID 1347151); further: series mostly up to about 52 µM; nearly all actives have a fitted effect of over 80% in size
# How it was run: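 In this qHTS, compounds acted on 25 nM unlinked Zika NS2B–NS3 in pH 8.0 Tris/Tween buffer. Cleavage of an AMC peptide ran 15 min at room temperature, to about 20% conversion.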
# [7] = test system: Zika virus NS2B-NS3 protease (linked construct); assay: Confirmatory screen NINDS AMC qHTS for Zika virus inhibitors (AID 1347152);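 further: AMC fluorescence gain from cleaved Bz-Nle-KRR-AMC substrate over 15 min; top concentration of the series differs between compounds; nearly all actives have a fitted effect of over 70% in size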
# How it was run: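 Concentration-response confirmation used the NINDS linked protease (NS2B hydrophilic domain joined to NS3 protease domain), 1 nM, with a 15-min compound preincubation. Substrate, Nle-KRR-AMC at 10 microM, was read by UV fluorescence before and after 15 min.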
# [8] = test system: Zika virus NS2B-NS3 protease (unlinked complex); assay: Confirmatory screen GU AMC qHTS for Zika virus inhibitors (AID 1347153); further: nearly all actives have a fitted effect of over 70% in size
# How it was run: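 Noncovalent NS2B hydrophilic domain/NS3 protease complex (25 nM) in 10 mM Tris-HCl pH 8.0, 0.01% Tween 20 was preincubated 15 min at room temperature with compounds. Then 10 µM AMC substrate (Km 18.3 µM) was added; fluorescence was read over 15 min and fitted to a 4-parameter Hill equation.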
# [9] = Confirmatory screen GU Rhodamine qHTS for Zika virus inhibitors qHTS (AID 1347157); details: purified enzyme assay, Rhodamine110 substrate fluorescence, 15 min
# How it was run: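 Unlinked NS2B/NS3, 25 nM; Rhod110 peptide, 1.5 microM; compounds, up to 114 microM. Reaction run 15 min at RT in 10 mM Tris-HCl pH 8.0, 0.01% Tween 20; kinetic fluorescence change fitted with a 4-parameter Hill model.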
smiles,measurement,setting,value
CCCCc1ccc2nc(NC(=O)OC)[nH]c2c1,Potency,[1],233 nM (active)
same,Potency,[2],0.329 µM (active)
same,Potency,[3],inactive
Cc1ccc(Nc2nccc(N(C)c3ccc4c(C)n(C)nc4c3)n2)cc1S(N)(=O)=O,Potency,[4],18.7 µM (active)
same,Potency,[3],inactive
CC(C)CC(=O)N[C@H](C(=O)N[C@H](C(=O)N[C@@H](CC(C)C)[C@@H](O)CC(=O)N[C@@H](C)C(=O)N[C@@H](CC(C)C)[C@@H](O)CC(=O)O)C(C)C)C(C)C (Isovaleryl-VV[Sta]A[Sta]-OH),Potency,[4],inactive
same,Potency,[3],inactive
Nc1ccn([C@@H]2O[C@H](CO)[C@@H](O)C2O)c(=O)n1 (stereo not given in full),Potency,[1],inactive
same,Potency,[2],inactive
same,Potency,[4],inactive
same,Potency,[3],inactive
CC1(C)C(=O)N(CCN2CCC(C(=O)c3ccc(F)cc3)CC2)c2ccccc21,Potency,[1],inactive
same,Potency,[5],inactive
same,Potency,[6],inactive
same,Potency,[3],inactive
CC[C@]1(O)C[C@H]2CN(CCc3c([nH]c4ccccc34)[C@@](C(=O)OC)(c3cc4c(cc3OC)N(C=O)[C@H]3[C@@](O)(C(=O)OC)[C@H](OC(C)=O)[C@]5(CC)C=CCN6CC[C@]43[C@@H]65)C2)C1,Potency,[1],8.3 nM (active) and 165 nM (active)
same,Potency,[3],inactive
CC(S)C(=O)NCC(=O)O (stereo not given),Potency,[1],inactive
same,Potency,[2],inactive
same,Potency,[4],inactive
same,Potency,[3],inactive
O=Nc1c(-c2c(O)[nH]c3cc(Br)ccc23)[nH]c2ccccc12,Potency,[5],14.1 µM (active)
Oc1ccc(-c2nc(-c3ccc(F)cc3)c(-c3ccncc3)[nH]2)cc1,Potency,[2],3.69 µM (active)
same,Potency,[4],5.26 µM (active)
same,Potency,[5],79.4 µM (active)
same,Potency,[7],inactive
same,Potency,[8],inactive
same,Potency,[3],inactive
N[C@@H](Cc1cc(I)c(Oc2cc(I)c(O)c(I)c2)c(I)c1)C(=O)O,Potency,[9],6.1 µM (active)
O=c1c(O)c(-c2ccc(O)cc2O)oc2cc(O)cc(O)c12,Potency,[9],20 µM (active)
